Screening data as filed in PubChem BioAssay.
CHX counter = counter-screen for Shiga toxin inhibitors: cycloheximide protein synthesis inhibition. max response, %. 300,000 tested, 12% active. AID 2314. cell reporter, cycloheximide protein synthesis inhibition counterscreen; in the data active = max response mostly above about 13%, no sharp cut-off; inactive = mostly below about 14%; also: read at 38.3 µM for the half of the compounds with a filed dose
Pf growth 96h = inhibits malaria parasite growth, 96 h. P. falciparum luciferase reporter growth, 96 h. Potency, µM (highest dose often 28.7 µM), usual class: inhibitors. 320,000 tested, 6.9% active
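Readout is luminescence from an integrated firefly luciferase in P. falciparum. Red cells, 2% hematocrit and 0.05% parasitemia final, were cultured with compound through two parasite generations (96 hours) at 37 C, 5% CO2.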
Shiga toxin inh = inhibitors of Shiga toxin in Vero cells | Vero cells, Shiga toxin protein synthesis inhibition reporter | inhibition, % at 38.7 µM | 290,000 tested, 9.2% active; in the data active = inhibition mostly above about 28%, no sharp cut-off; inactive = mostly below about 43%
Pf growth 48h = inhibits P. falciparum growth in the first generation, 48 h; 310,000 tested, 5.9% active; Potency, µM (doses to about 28.7 µM), usual class: inhibitors; P. falciparum luciferase growth in erythrocytes, 48 h
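Growth was read as firefly luciferase luminescence after a 48 h, 37 C, 5% CO2 exposure of compounds to reporter-bearing P. falciparum cultures (0.1% parasitemia, 2% hematocrit final) in Albumax-supplemented RPMI 1640.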
NS1 inh = inhibitors of influenza NS1 protein function | Potency, µM (titrated, usually from 46.1 µM) | 270,000 tested, 0.4% active | AID 2326; calls by dose curve; also: actives are rising curves; nearly all actives have a fitted effect of over 50% in size
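Compounds were scored for reversing the slow growth caused by influenza A NS1 in S. cerevisiae, measured by optical density at 600 nm. Assay medium contained 2% galactose at pH 6.0; NS1-free yeast of the same strain were the positive control.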
Numbers stand for hits; . = inactive; ? = inconclusive; / = no result shown; [ ] = remark or other dose. In the library only some 21% were active in any assay of this set; here they are far more common. Unless noted, calls follow the shape of the dose curve; as a rule, active = well fitted inhibition curve with a large enough effect; inconclusive = small, poorly fitted or top-dose-only effect, or another doubt; inactive = no such curve, though single readings can be large or run the other way.

SMILES	CHX counter	Pf growth 96h	Shiga toxin inh	Pf growth 48h	NS1 inh
O=C(COC(=O)c1ncc(Cl)c(Cl)c1Cl)Nc1cccnc1Cl	/	.	/	.	/
COc1ccc(-n2c(CN3CCN(c4ccccc4OC)CC3)nc3ccc([N+](=O)[O-])cc3c2=O)c(OC)c1	.	.	.	13µM	.
N#Cc1ccc(NC(=O)c2cccs2)nc1	24	.	74	.	.
CCN(CC)c1ccc(/C=C2\CCC(/C=C(\C#N)C(=O)Nc3ccccc3F)=C2N2CCOCC2)cc1	.	.	.	.	.
CN1CCN(C(=O)/C=C/c2cn(-c3ccccc3)nc2-c2ccc3c(c2)OCCO3)CC1	.	?	.	11.7µM	.
CCOC(=O)c1ccc(-n2c(CC)nc3ccccc3c2=O)cc1	.	.	.	.	/
N#Cc1cc2cc3c(cc2nc1SCC(=O)N1CCOCC1)OCCO3	52	.	74	.	.
CCCNC(=O)COC(=O)c1ccccc1OCC(=O)Nc1ccc(Br)cc1	.	.	.	.	.
Cc1ccc(N(C(=O)Cn2nnc3ccccc32)C(C(=O)NCc2ccco2)c2ccc(C)o2)cc1 (stereo not drawn)	.	?	.	13.1µM	.
COc1ccc(NS(=O)(=O)c2cccc(C(=O)NCc3ccccc3CN3CCCC3)c2)cc1	/	13µM	/	13µM	/
COc1ccc(CNC(=O)CN(C)S(=O)(=O)c2ccc(Br)s2)cc1	22.8	.	.	.	.
Cc1ccc(C)c(-c2csc(NC(=O)c3cnccn3)n2)c1	.	11.7µM	.	?	/
COc1ccc(OC)c(CN2C(=O)c3ccccc3C2C(=O)NCC2CCCO2)c1 (stereo not drawn)	.	?	.	?	/
CCOC(=O)[C@H]1[C@H]2COc3cc(OC)ccc3[C@@H]2N2C(=O)c3cc(F)c(F)cc3NC(=O)[C@@]12C	/	13.1µM	/	?	/
O=C(Nc1ccc2c(c1)OCO2)C1Cc2ccccc2CN1S(=O)(=O)c1cccs1 (stereo not drawn)	17.5	.	.	.	.
COc1ccc(CN2CC(=O)N3[C@H]4c5ccccc5OC[C@@H]4[C@H](c4ccccc4)[C@]3(C)C2=O)cc1	/	?	/	9.3µM	/
CSC(=NC#N)N1CCN(c2ccccc2)CC1	.	.	.	.	.
Cc1cc(NC(=O)C2CC2)ccc1NC(=O)c1cccs1	.	.	.	.	.
Cc1cc(Cl)n2c(nc3ccccc32)c1C#N	.	?	.	8.3µM	/
Cc1nn(-c2ccc(Br)cc2)c(=O)c2ccccc12	69.7	.	124.6	.	.
CC(=O)N1c2ccccc2-c2nc3ccccc3n2C1C (stereo not drawn)	.	.	.	.	.
O=C(O)c1ccccc1-c1c2cc(Br)c(=O)c(Br)c-2oc2c(Br)c(O)c(Br)cc12	.	?	.	.	/
COc1cc(C2C(C(C)=O)=C(O)C(=O)N2c2ccc(Br)cn2)ccc1O (stereo not drawn)	.	?	.	.	.
O=C(c1coc(=O)c(Br)c1)N1CCCc2ccccc21	40.4	?	73.8	.	.
COc1ccc2c(c1)cc(C(=O)N[C@@H](Cc1ccccc1)C(=O)O)n2C	.	.	.	.	.
SMILES	CHX counter	Pf growth 96h	Shiga toxin inh	Pf growth 48h	NS1 inh
CCOc1ccc(CC(=O)Nc2sc(Cc3ccccc3)cc2C(N)=O)cc1OCC	.	12µM	.	/	.
Cc1nc(Sc2ccccc2)c(C#N)c(C)c1[N+](=O)[O-]	.	?	.	7.4µM	.
COc1cccc(C(C)NC(=O)Nc2cc(Cl)ccc2OC)c1 (stereo not drawn)	.	.	.	?	.
NS(=O)(=O)c1ccc(CCNC(=O)CSc2nc3ccsc3c(=O)n2C2CC2)cc1	.	.	.	.	.
O=C1CCCC/C1=C/Nc1ccc(C(=O)O)cc1	30	.	.	/	.
C#CCOCCOCCOCCNc1nc(N2CCN(C(=O)CCCCCCCCCCNC(=O)[C@H]([C@@H](C)CC)n3cc(CCCCN=C(N)N)nn3)CC2)nc(N2CCN(C(=O)CCCCCCCCCCNC(=O)[C@@H]([C@H](C)O)n3cc(C)nn3)CC2)n1	/	?	/	1.85µM	/
CC(CC(=O)NCc1ccccc1)C1CCCO1 (stereo not drawn)	17	/	26	.	.
CN(C)S(=O)(=O)Nc1cccc(NC(=O)CC23CC4CC(CC(C4)C2)C3)c1	.	.	.	.	.
COc1ccc(C2/C(=C(/O)c3ccc(C)cc3)C(=O)C(=O)N2CC2CCCO2)cc1OC (stereo not drawn)	.	.	.	.	.
O=C(Nc1cnc2ccccc2c1)c1ccco1	33	.	68	.	.
COc1ccc(C2CC(c3ccc4ccccc4c3)=NN2C(=O)CNC2CCCCC2)cc1 (stereo not drawn)	.	?	.	?	.
CN(C)c1ccc(/C=N/NC(=O)CCCO)cc1	41	.	63	.	/
Cn1c(SCCCC(=O)c2ccccc2)nnc1-c1ccncc1	.	.	.	.	.
CC(=O)Nc1ccc(Nc2ccccc2)cc1	27	.	59	.	.
COc1ccc(-c2ccc(-c3cc(=O)oc4c(C(C)C)ccc(C)c34)cc2)cc1	.	/	.	/	/
CC(C)c1nc2oc3c(NCC4CCCO4)ncnc3c2c2c1CCC2 (stereo not drawn)	.	2.94µM	.	1.85µM	.
CC1CC(C)CN(C(=O)C2CCN(S(=O)(=O)c3c(Cl)cccc3Cl)CC2)C1 (stereo not drawn)	.	?	.	.	.
Cc1ccc(CC(=O)Nc2cc(C)ccn2)cc1	.	.	.	.	.
CCOc1ccc2c(c1)S/C(=C\c1cccs1)C(=O)N2	31.4	.	68.7	.	.
Cc1ccc(-c2cc(C(=O)NC3=NCCS3)c3ccccc3n2)cc1C	18	2.1µM	.	?	.
Cc1ccc(S(=O)(=O)N2CCN(C(=O)CCCN3C(=O)NC4(CCCC4)C3=O)CC2)cc1C	/	.	/	.	/
Cc1c(C=O)c2cc(OCc3ccccc3)ccc2n1C	39	?	70	.	.
CN(C)CCCn1c(SCC(=O)N2c3ccccc3Sc3ccccc32)nc2ccccc2c1=O	.	4.1µM	.	10µM	.
CCOC(=O)c1nnn(CC(=O)NC(=O)Nc2ccc(F)cc2)c1C(=O)OCC	.	.	.	.	/
Cc1nn(C)cc1CNCc1ccc(OCC(O)CN(C)Cc2ccccc2)cc1 (stereo not drawn)	.	.	.	?	.
SMILES	CHX counter	Pf growth 96h	Shiga toxin inh	Pf growth 48h	NS1 inh
Oc1c(C=C2N=c3ccccc3=N2)sc(=S)n1C1CCCC1	19	?	.	.	.
CN(C)/C=C/C(=O)/C=C/c1cn(-c2ncc(C(F)(F)F)cc2Cl)c2ccccc12	.	?	.	13.1µM	.
O=C(C1CN(C(=O)c2cc3cc(Cl)ccc3o2)c2ccccc2O1)N1CCCCC1 (stereo not drawn)	/	?	/	.	/
O=C(COc1ccc(Nc2ccccc2)cc1)Nc1ccncc1	/	.	/	.	/
Cc1cccnc1NC(=O)Nc1ccc(F)cc1	.	.	69.0	/	.
Cc1cc(OCC(=O)Nc2cnn(CCCC(=O)O)c2)ccc1Cl	.	.	.	.	.
Cc1noc(C)c1COc1ccc(C(=O)NCC(c2c(F)cccc2Cl)N(C)C)cc1 (stereo not drawn)	/	9.3µM	/	?	/
COc1ccc(C(=O)N/N=C(\C)c2ccc3c(c2)C2C=CCC2C(c2ccccc2)N3)cc1 (stereo not drawn)	20	.	.	1µM	.
CC(C)(C)c1ccc(COC(=O)Nc2ccc(F)cc2)cc1	19	?	35	.	.
O=C(NCc1ccccn1)Nc1ccc(F)cc1F	.	.	.	.	.
CC[n+]1c(C)cc2c(sc3ccccc32)c1C	.	?	.	?	/
O=C(/C=C/c1cccs1)NNC(=O)c1ccccc1	/	.	/	.	/
